Only some compounds are listed: those with a hit (about 19% of all), similar ones and a draw of the others.
TGFb SMAD3 inh: inhibitors of TGF-b signaling; hit rate 1.2% among 410,000; HepG2 CAGA-GFP TGF-b/SMAD3 reporter, GFP fluorescence, 18 h; TGF-beta stimulated, 500 pg/mL final; Potency, µM (doses to about 46.1 µM), without a hit: at the highest dose activity, negative = inhibition, usual class: inhibitors; also: potency is read from the fitted curve at half-maximal effect; % is scaled to controls: 0 for no effect and ±100 for the full control effect; nearly all actives have a fitted effect of over 65% in size
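Inhibition of TGF-beta-driven CAGA-GFP reporter expression in HEPG2 cells is measured by cellular GFP fluorescence after 18 h stimulation with 500 pg/mL recombinant TGF-beta in 1% FBS medium at 37 degrees C.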
HepG2 tox: kills HepG2 cells in TGF-b inhibitor counter-screen; Potency, µM (highest dose often 46.1 µM), inactives show at the highest dose activity change, negative = cytotoxicity, usual class: cytotoxic; hit rate 0.76% among 410,000; HepG2 CAGA-GFP viability, ATP luminescence, 18 h; also: potency is read from the fitted curve at half-maximal effect
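CellTiter-Glo luminescence gave cytotoxicity after 18 hours at 37 degrees C. The cells were HepG2 CAGA-GFP in 1% FBS DMEM, stimulated with 500 pg/mL TGF-beta after compound addition. %Activity was normalised to no-cell wells (complete cell-killing) and DMSO (no toxicity), and curves were fitted and classified.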
DT40 TDP1 no CPT: qHTS for Inhibitors of human tyrosyl-DNA phosphodiesterase 1 (TDP1): qHTS in cells in absence of CPT | AID 686978, 2013 | DT40 Tdp1-/- hTDP1 cells, no CPT, ATP luminescence, 48 h | Potency, µM (titrated, usually from 46.2 µM), inactives show at the top dose activity change, negative = growth inhibition, usual class: inhibitors | hit rate 15% among 420,000; also: potency is read from the fitted curve at half-maximal effect; % is scaled to controls: 0 for no effect and ±100 for the full control effect; nearly all actives have a fitted effect of over 55% in size
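Chicken DT40 Tdp1-/- cells stably complemented with human TDP1 were seeded at 400 cells/well with DMSO in place of 20 nM camptothecin. After compound pinning, cells grew at least 48 hr at 37 °C; viability read by CellTiter-Glo luminescence.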
S-ASM inh: blocks human secretory acid sphingomyelinase. Potency, µM (highest dose often 57.5 µM), for inactives: at the highest dose activity change, negative = inhibition, most hits filed as inhibitors. placental ASM, HMU-PC fluorogenic substrate, 60 min. P17405. hit rate 0.006% among 340,000; also: potency is read from the fitted curve at half-maximal effect
Target sequence (P17405 47-631 limits assumed): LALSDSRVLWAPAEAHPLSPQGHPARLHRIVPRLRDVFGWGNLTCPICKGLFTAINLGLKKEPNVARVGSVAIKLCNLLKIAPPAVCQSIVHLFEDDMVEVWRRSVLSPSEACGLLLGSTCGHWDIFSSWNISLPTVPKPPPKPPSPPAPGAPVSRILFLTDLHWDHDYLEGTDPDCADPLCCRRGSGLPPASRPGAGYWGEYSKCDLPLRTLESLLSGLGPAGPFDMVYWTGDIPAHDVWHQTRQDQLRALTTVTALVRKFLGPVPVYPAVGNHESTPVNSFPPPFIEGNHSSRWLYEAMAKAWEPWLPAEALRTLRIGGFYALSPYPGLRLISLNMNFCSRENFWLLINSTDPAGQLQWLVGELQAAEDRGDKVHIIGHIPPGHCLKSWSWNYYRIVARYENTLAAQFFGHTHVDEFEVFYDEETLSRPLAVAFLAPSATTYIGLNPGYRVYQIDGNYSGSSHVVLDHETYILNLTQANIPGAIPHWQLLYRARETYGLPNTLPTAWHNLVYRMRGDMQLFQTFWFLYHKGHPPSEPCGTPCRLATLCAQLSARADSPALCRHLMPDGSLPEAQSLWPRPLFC
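qHTS format. ASM enzyme prepared from human placenta hydrolyses the fluorogenic substrate HMU-PC0 (9 uM final) over 60 min at 37 °C after a 10 min compound preincubation.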
IL1B secr inh: inflammasome signaling inhibition, IL-1 beta readout. hit rate 4.7% among 360,000. AID 743279. activity change, % at 57.5 µM. THP-1 LPS/ATP IL-1B secretion, AlphaLISA, 16 h; stronger effect = lower value; in the data active = activity change below about -50%; inconclusive = mostly about -30% to -49%; also: % is scaled to controls: 0 for no effect and ±100 for the full control effect
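THP-1 cells pretreated 1 hr with compounds (up to 57.5 uM final), then stimulated with LPS (250 ng/mL final) plus ATP (1.25 mM final); secreted IL-1B measured by AlphaLISA after 16 hr, decreased signal indicating inhibition.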
TDP1 cell CPT: DT40-hTDP1 cell growth loss with CPT. chicken DT40 Tdp1-/-;hTDP1 cells + 20 nM CPT, ATP luminescence, 48 h. Potency, µM (series often up to 46.2 µM), for the others: top-dose activity change, negative = growth inhibition, most hits filed as inhibitors. hit rate 12% among 420,000; also: potency is read from the fitted curve at half-maximal effect; % is scaled to controls: 0 for no effect and ±100 for the full control effect; nearly all actives have a fitted effect of over 55% in size
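Chicken DT40 Tdp1-/- cells stably complemented with human TDP1 were seeded at 400 cells/well in medium containing 20 nM camptothecin, exposed to pin-transferred compounds, and grown at 37 °C for at least 48 hr. Viability was read as ATP luminescence.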
The depositor's hits bear a star; ? = inconclusive; / = not tested or not shown; [ ] = another dose, or the depositor's remark. Unless noted, calls follow the shape of the dose curve; as a rule, active = well fitted curve in the direction sought with a large enough effect; inconclusive = small, poorly fitted or top-dose-only effect, or another doubt; inactive = no such curve, though single readings can be large; an effect the other way counts as inactive or inconclusive.

SMILES | TGFb SMAD3 inh | HepG2 tox | DT40 TDP1 no CPT | S-ASM inh | IL1B secr inh | TDP1 cell CPT
N#CC1=C2SCC(O)(c3ccccc3)N2C(=O)CC1c1cccs1 (stereo not drawn) | 1% | -25% | 1µM* | 3% | ? | 1.2µM*
CN(CCNC(=O)c1c[nH]c2c1ccc1ccccc12)CCNC(=O)c1c[nH]c2c1ccc1ccccc12 | 13µM* | -103% | ? | ? | -23 | 23µM*
CN(C)c1ccc(CNC(=O)c2ccc(NC(=O)c3nsc4ccccc34)cc2)cc1 | 18% | -18% | ? | / | / | -29%
COc1ccc(CCn2c3c(c(=O)[nH]c2=S)CN(Cc2ccccc2)CN3)cc1OC | / | / | -21% | / | / | ?
CCCCCCN1C[C@@H](n2cc(COC(=O)c3ccccc3)nn2)[C@H](O)C[C@@H]1c1ccc(OC)cc1 | ? | -89% | ? | / | -5 | ?
O=c1c2ccccc2nc(/C=C/c2ccc(Br)cc2)n1CCO | 17% | 20% | 23µM* | 75% | -83* | ?
CCOC(=O)Nc1ccc2c(CN3CCN(S(=O)(=O)c4ccccc4)CC3)cc(=O)oc2c1 | -1% | 8% | ? | 2% | -13 | 13µM*
CCOc1ccc(C(=O)N2CCN(c3ccccn3)CC2)cc1OCC | -1% | 16% | ? | 0% | 19 | -28%
Nc1nc(CN2CCC(Cc3ccccc3)CC2)nc(Nc2ccccc2)n1 | 0% | -82% | 23µM* | -1% | ? | 18µM*
Cc1coc2c(C)c3oc(=O)c(CCC(=O)NCCC(=O)O)c(C)c3cc12 | -21% | 7% | -1% | 28% | -11 | 23%
COc1ccc(/C=N/N2CCN(C3c4ccccc4-c4ccccc43)CC2)cc1O | ? | -16% | 18µM* | -6% | -26 | ?
CC(=O)N1c2c(cc(Br)cc2S(=O)(=O)N2CCN(C(=O)c3ccco3)CC2)CC1C (stereo not drawn) | -10% | 7% | 18µM* | 3% | 0 | 21µM*
CCOC(=O)c1csc(NC(=O)COc2ccc(Cl)cc2Cl)n1 | -22% | -13% | -29% | -18% | -5 | -14%
Cc1cc[n+](C)c2ccccc12 | -4% | -30% | -21% | / | / | 4%
CC(C)C(=O)Nc1ccc(NC(=O)c2ccc([N+](=O)[O-])cc2Cl)cc1 | -12% | 9% | 18µM* | 1% | 17 | ?
O=C(COc1ccccc1)Nc1cccc(-c2ccc(N3CCOCC3)nn2)c1 | -1% | -53% | 9.2µM* | -2% | -14 | ?
CCCCCCN1C[C@H](n2cc(COC(=O)c3ccccc3)nn2)[C@@H](O)C[C@@H]1c1ccc(C)cc1 | ? | 10µM* | ? | / | 25 | ?
O=C(Nc1ccc2c(c1)CN(C(=O)Nc1ccc(F)cc1)CC2)c1ccccn1 | ? | -33% | 4.1µM* | / | -15 | 5.8µM*
COc1cc(Cc2cc(OC)c(O)c(OC)c2)cc(OC)c1O | -2% | 2% | 21µM* | / | -1 | 16µM*
C#CCOc1ccc(-c2nnc(Nc3cccc(C)c3)c3ccccc23)cc1 | ? | -31% | ? | / | / | ?
COc1cc(/C=C2/SC(N)=NC2=O)ccc1Oc1ccc([N+](=O)[O-])cc1[N+](=O)[O-] | -1% | -22% | 2.9µM* | 0% | 8 | 3.3µM*
CN(C)CCCN(C(=O)c1ccc(S(=O)(=O)N2CCc3ccccc32)cc1)c1nc2c(Cl)cccc2s1 | ? | -53% | ? | -22% | -83* | ?
CCOc1ccc(CN2CCC(n3nccc3NC(=O)c3ccccc3OC)CC2)cc1 | 0% | -27% | ? | 0% | -21 | 16µM*
O=C(Nc1cccc(O)c1)c1ccc([N+](=O)[O-])cc1Cl | 1% | 1% | ? | 2% | 15 | 15µM*
NC(N)=N/N=C/c1cccc(Cl)c1Cl | -16% | -20% | ? | -1% | -101* | ?
SMILES | TGFb SMAD3 inh | HepG2 tox | DT40 TDP1 no CPT | S-ASM inh | IL1B secr inh | TDP1 cell CPT
C[C@H](NC(=O)c1nc[nH]c1C(=O)NC1CCN(C(=O)OC(C)(C)C)CC1)C(=O)OC(C)(C)C | 12% | 1% | ? | 0% | -5 | 18µM*
O/N=C/c1ccccc1OCc1ccc(Cl)cc1 | -12% | -24% | 0% | -11% | -96* | -3%
CC(CC(=O)NNC(=O)c1cccc(Cl)c1)c1ccccc1 (stereo not drawn) | 3% | 1% | -21% | -1% | -7 | -3%
COc1ccc(OCC(=O)NCC(c2ccc(Cl)cc2)N2CCCCC2)cc1 (stereo not drawn) | -26% | -24% | ? | / | / | 21µM*
Cc1ccc(-n2nc(-c3ccccc3)c3cnc4cc5c(cc4c32)OCO5)cc1C | 5% | 0% | -20% | / | / | -10%
CCCc1nc(C)cc(N2CCN(c3ccccc3)CC2)n1 | ? | -13% | 21µM* | -2% | -3 | 29µM*
Cc1cccc(NC(=S)N2CCC(C(N)=O)(N3CCCCC3)CC2)c1C | 3% | -1% | 2% | -7% | 28 | 4%
CC(CCCC(C)(C)O)NC(=O)c1ccc2oc(CCc3ccccc3)nc2c1 (stereo not drawn) | ? | -12% | ? | 6% | 4 | ?
O=C(CCN1CCN(C(c2ccccc2)c2ccccc2)CC1)N/N=C/c1ccc(O)cc1 | -1% | -17% | ? | 2% | -12 | ?
O=C1NC(=O)C(CC(=O)N(c2ccccc2)C2(C(=O)NC3CCCC3)CCCCC2)N1 (stereo not drawn) | 2% | -12% | -14% | 4% | -5 | -28%
Cc1ccc(NS(=O)(=O)c2cccc(C(=O)NCC3CCCO3)c2)cc1 (stereo not drawn) | 12% | 18% | ? | 2% | 5 | -17%
Cc1cc(C(=O)N2CCCC(N3CCN(c4ccc(F)cc4)CC3)C2)c(C)o1 (stereo not drawn) | -19% | -9% | 18µM* | 2% | -10 | 23µM*
CCCCN(C(=O)c1cccs1)C1CCS(=O)(=O)C1 (stereo not drawn) | -3% | -4% | -7% | -1% | 10 | 0%
CC(=O)Nc1cccc(NS(=O)(=O)c2cn(C)c(=O)n(C)c2=O)c1 | 2% | -2% | 15% | 6% | 15 | 0%

Screens: PubChem BioAssay, National Center for Advancing Translational Sciences (NCATS)
